Only a selection was taken, and hits are over-represented in it overall.
LmPK inhibitor: inhibitors of Leishmania mexicana pyruvate kinase; Q27686; Potency, µM (top dose mostly 57.5 µM), for the others: top-dose activity change, negative = inhibition, most hits filed as inhibitors; purified LmPK, Kinase-Glo ATP luminescence, 1 h; AID 1721; hit rate 0.37% among 290,000; further: potency means the concentration at half of the fitted maximal effect; on the % scale 0 is the no-effect control and ±100 the full control effect
Target sequence (Q27686 whole entry, looked up): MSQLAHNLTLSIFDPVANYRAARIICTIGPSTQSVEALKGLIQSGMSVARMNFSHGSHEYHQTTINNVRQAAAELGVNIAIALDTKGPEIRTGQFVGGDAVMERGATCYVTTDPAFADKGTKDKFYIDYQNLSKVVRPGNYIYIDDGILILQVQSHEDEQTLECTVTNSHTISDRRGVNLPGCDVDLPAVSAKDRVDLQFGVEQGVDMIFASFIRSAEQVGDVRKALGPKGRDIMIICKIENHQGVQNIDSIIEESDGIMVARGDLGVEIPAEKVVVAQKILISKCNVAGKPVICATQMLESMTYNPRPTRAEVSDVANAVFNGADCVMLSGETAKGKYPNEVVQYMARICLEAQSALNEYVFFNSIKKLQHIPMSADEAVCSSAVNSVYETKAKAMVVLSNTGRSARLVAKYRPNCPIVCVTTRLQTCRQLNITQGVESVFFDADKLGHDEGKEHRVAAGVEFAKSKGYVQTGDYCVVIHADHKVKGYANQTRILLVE
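Screened at intermediate enzyme activity to detect both inhibitors and activators: LmPK at 0.1 nM, with a 0.5 nM enzyme column as activation reference. PEP 0.5 mM, ADP 0.1 mM; ATP detected by luminescence after 1 h.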
CHX counter-1: counter-screen hit for Shiga toxin inhibitors, cycloheximide; cell reporter, cycloheximide protein synthesis inhibition counterscreen; max response, %; AID 2314; hit rate 12% among 300,000; in the data active means max response mostly above about 13%, no sharp cut-off; inactive means mostly below about 14%; further: read at 38.3 µM for the half of the compounds with a filed dose; 0% is about no effect
TbPYK inhibitor: T. brucei pyruvate kinase inhibition; Q57TT1; Potency, µM (titrated, usually from 76.8 µM), for the others: top-dose activity, negative = inhibition, hits mostly inhibitors; hit rate 0.12% among 410,000; TbPYK enzyme, Kinase-Glo Plus ATP luminescence, 45 min; AID 624173; further: potency means the concentration at half of the fitted maximal effect; on the % scale 0 is the no-effect control and ±100 the full control effect; nearly all actives have a fitted effect of over 50% in size
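Enzyme and substrate buffer are dispensed first and compound is pin-transferred. ADP at 130 uM final then starts the reaction, which runs 45 min at room temperature. Detection reagent is added for 10 min before luminescence is imaged.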
Giardia FBPA inh: blocks Giardia fructose-bisphosphate aldolase activity | A8B2U2 | purified Giardia FBPA | Potency, µM (series often up to 59.6 µM), without a hit: at the highest dose activity, negative = inhibition, hits mostly inhibitors | hit rate 0.71% among 290,000; further: potency means the concentration at half of the fitted maximal effect; on the % scale 0 is the no-effect control and ±100 the full control effect; nearly all actives have a fitted effect of over 55% in size
Target sequence (A8B2U2 whole entry, looked up): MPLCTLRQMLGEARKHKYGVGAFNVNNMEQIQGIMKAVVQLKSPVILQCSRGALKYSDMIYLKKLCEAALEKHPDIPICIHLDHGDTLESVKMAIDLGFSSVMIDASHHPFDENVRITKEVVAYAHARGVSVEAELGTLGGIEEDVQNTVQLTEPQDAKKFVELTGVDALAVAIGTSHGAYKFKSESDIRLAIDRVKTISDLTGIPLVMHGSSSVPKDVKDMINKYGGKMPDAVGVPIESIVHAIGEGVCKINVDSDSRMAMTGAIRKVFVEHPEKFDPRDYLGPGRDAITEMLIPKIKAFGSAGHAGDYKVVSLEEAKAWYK
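Giardia FBPA (40 nM reagent) was preincubated 10 min at RT with compound (up to 57.5 uM final), then substrate plus GAPDH/TPI/NAD/arsenate coupling system with diaphorase/resazurin was added; resorufin fluorescence (525/598 nm) was read after 20 min.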
RE007 growth inh: less growth of the S. pombe RE007 Vpr strain. S. pombe RE007 Vpr strain, BacTiter-Glo ATP luminescence, 24 h. hit rate 0.21% among 360,000. Potency, µM (doses to about 92.2 µM), for inactives: at the highest dose activity change, negative = less growth, hits mostly inhibitors; active means well fitted falling curve with a large enough effect; inconclusive means small, poorly fitted or top-dose-only effect; inactive means no such curve, though single readings can be large or run the other way; further: potency means the concentration at half of the fitted maximal effect; on the % scale 0 is the no-effect control and ±100 the full control effect; nearly all actives have a fitted effect of over 50% in size
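Fission yeast strain RE007, carrying one chromosomally integrated HIV-1 vpr copy, was seeded at OD 0.01 in PMG+AL medium with 23 nL pinned compound. After 24 h at 30 °C and 99% humidity, viability was read by BacTiter-Glo luminescence.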
Shiga inhibitor: blocks Shiga toxin action in Vero cells; hit rate 9.2% among 290,000; Vero cells, Shiga toxin protein synthesis inhibition reporter; inhibition, % at 38.7 µM; AID 2315; in the data active means inhibition mostly above about 28%, no sharp cut-off; inactive means mostly below about 43%; further: 0% is about no effect
CHX counter-2: protein synthesis counter-screen activity for Shiga toxin hits; AID 2318; Potency, µM (top dose mostly 38.3 µM), for inactives: at the highest dose activity (activation), actives largely listed as activators; shares compounds with Shiga inhibitor; Cycloheximide counterscreen, protein synthesis reporter, Shiga toxin assay; hit rate 3% among 510; calls by dose curve; further: potency means the concentration at half of the fitted maximal effect; 0% is about no effect
* = called active by the depositor; [ ] = remark or other dose. Unless noted, the call rests on the fitted dose curve; in most records, active means well fitted curve in the direction sought with a large enough effect; inconclusive means small, poorly fitted or top-dose-only effect, or another doubt; inactive means no such curve, though single readings can be large; an effect the other way counts as inactive or inconclusive.

What do the screens show for `O=S(=O)(Nc1cccc(-c2ccc(N3CCCCC3)nn2)c1)c1ccc(F)cc1F`?
TbPYK inhibitor: 1.9%

How did O=C(Nc1ncc2c(n1)-c1ccccc1CC2)c1cccc(Cl)c1 do in these assays?
LmPK inhibitor: 2.0%; CHX counter-1: 2.2; TbPYK inhibitor: -1.0%; Giardia FBPA inh: -11.0%; RE007 growth inh: -10.7%; Shiga inhibitor: 33.5*; CHX counter-2: inconclusive

Results for CCc1c(C(=O)Nc2cc(C)ccc2OC)[nH]c(C)c1C(C)=O ?
LmPK inhibitor: -0.7%; CHX counter-1: -1.6; TbPYK inhibitor: -5.6%; Giardia FBPA inh: -7.3%; RE007 growth inh: 10.9%; Shiga inhibitor: -8.4

What do the screens show for `Cc1cc(C)nc(Sc2ccc3nnnn3n2)n1`?
LmPK inhibitor: -0.9%; CHX counter-1: 10.4; TbPYK inhibitor: -3.4%; Giardia FBPA inh: 5.6%; RE007 growth inh: -8.5%; Shiga inhibitor: 30.7*; CHX counter-2: 9.3%

Results for Cc1cc(O)c(CN2CCN(c3ccccc3)CC2)c2oc(=O)cc(C)c12 ?
TbPYK inhibitor: -5.9%

How did CN(C)S(=O)(=O)c1ccc(C(=O)OCC(=O)c2ccc3c(c2)NC(=O)CO3)cc1 do in these assays?
LmPK inhibitor: 3.4%; CHX counter-1: 2.1; TbPYK inhibitor: -5.6%; Giardia FBPA inh: -1.5%; RE007 growth inh: -5.5%; Shiga inhibitor: 42.3*; CHX counter-2: -2.9%

How did CCC(C)c1cc([N+](=O)[O-])cc([N+](=O)[O-])c1OC(C)=O (stereo not given) do in these assays?
CHX counter-1: 7.5; Giardia FBPA inh: 3.8%; Shiga inhibitor: 25.0*; CHX counter-2: 1.3%

How did Cc1cccc(C(=O)NCc2nnc(SCC(=O)Nc3ccccc3F)n2-c2ccccc2)c1 do in these assays?
TbPYK inhibitor: 4.5%

What do the screens show for `CN(C)S(=O)(=O)Oc1ccsc1C(=O)Nc1ccc(Cl)c(Cl)c1`?
LmPK inhibitor: 2.1%; CHX counter-1: 9.6; TbPYK inhibitor: -7.0%; Giardia FBPA inh: -7.5%; RE007 growth inh: -23.6%; Shiga inhibitor: 65.6*; CHX counter-2: 3.4%

What do the screens show for `S=C(NCc1ccc(Cl)c(Cl)c1)Nc1ccc2c(c1)OCO2`?
LmPK inhibitor: -0.3%; CHX counter-1: -2.0; TbPYK inhibitor: -2.0%; Giardia FBPA inh: -2.1%; RE007 growth inh: 6.9%; Shiga inhibitor: -10.1

What do the screens show for `COC(=O)c1cnc(N2CCN(c3ccc(OC)cc3)CC2)c2ccccc12`?
TbPYK inhibitor: 2.7%

Results for CCc1ccc(C(=O)c2oc3nc(C)cc(C)c3c2N)cc1 ?
LmPK inhibitor: -2.3%; CHX counter-1: 15.9; TbPYK inhibitor: -5.1%; Giardia FBPA inh: -11.0%; RE007 growth inh: 5.3%; Shiga inhibitor: 51.5*; CHX counter-2: inconclusive

Results for Cc1cc(C)n(-c2nc(SCCN(C)C)c3c4c(sc3n2)COC(C)(C)C4)n1 ?
LmPK inhibitor: -6.0%; CHX counter-1: -4.3; TbPYK inhibitor: -21.1%; Giardia FBPA inh: 4.6%; RE007 growth inh: -6.1%; Shiga inhibitor: 80.5*; CHX counter-2: -4.9%

What do the screens show for `Cc1ccc(CNC(=O)C2CCN(S(=O)(=O)c3cn(C)cn3)CC2)cc1`?
TbPYK inhibitor: 2.8%

How did CCCCCCC(=O)N(O)C1CC(=O)N(Cc2ccccc2)C1=O (stereo not given) do in these assays?
LmPK inhibitor: 7.1%; CHX counter-1: -1.9; TbPYK inhibitor: -15.4%; Giardia FBPA inh: -5.5%; RE007 growth inh: -8.6%; Shiga inhibitor: 2.1

Results for COc1cccc2c1C(=O)c1c(O)c3c(c(O)c1C2=O)C[C@@](O)(C(=O)CO)C[C@@H]3O[C@H]1C[C@H](N)[C@H](O)[C@H](C)O1 ?
LmPK inhibitor: -25.5%; CHX counter-1: 10.2*; TbPYK inhibitor: -0.6%; Giardia FBPA inh: inconclusive; RE007 growth inh: -4.4%[18.4 µM]; Shiga inhibitor: 37.9*; CHX counter-2: -0.3%[76.6 µM]

What do the screens show for `CON(C)C(=O)Nc1ccc(Br)cc1`?
CHX counter-1: 27.4; Giardia FBPA inh: 4.4%; Shiga inhibitor: 10.3

What do the screens show for `O=C(Nc1ccc(O)cc1)/C(=C\C=C\c1ccccc1)NC(=O)c1ccccc1`?
LmPK inhibitor: -0.4%; CHX counter-1: 2.5; TbPYK inhibitor: 2.5%; Giardia FBPA inh: -6.0%; RE007 growth inh: -2.9%; Shiga inhibitor: 30.4*; CHX counter-2: 1.1%

Results for COc1ccc2nc3cc(Cl)ccc3c(NCCCN3CCN(CCCNc4c5ccc(Cl)cc5nc5ccc(OC)cc45)CC3)c2c1 ?
CHX counter-1: 10.2; Giardia FBPA inh: 1.3%; Shiga inhibitor: 34.2*; CHX counter-2: -0.3%

Results for O=C(NCCc1ccccc1)C1CCCN1S(=O)(=O)c1ccccc1 (stereo not given) ?
LmPK inhibitor: -0.2%; CHX counter-1: 8.1; TbPYK inhibitor: 0.1%; Giardia FBPA inh: 5.6%; RE007 growth inh: 3.7%; Shiga inhibitor: 21.9*; CHX counter-2: 4.3%

How did COc1ccc2c(c1)C(=O)[C@@H](OC(=O)Nc1cc(OC)c(OC)c(OC)c1)[C@H](c1ccc(OC)c(Br)c1)O2 do in these assays?
Giardia FBPA inh: -1.2%

What do the screens show for `COc1ccc(CC(=O)Nc2ccc(-c3cn4cccc(C)c4n3)cc2)cc1OC`?
LmPK inhibitor: 9.8%; CHX counter-1: 15.5; TbPYK inhibitor: -4.1%; Giardia FBPA inh: 0.8%; RE007 growth inh: 0.1%; Shiga inhibitor: 23.4

What do the screens show for `COC(=O)c1ccc(NC(=O)Cc2ccc(F)cc2)cc1`?
LmPK inhibitor: -2.6%; CHX counter-1: 13.6; TbPYK inhibitor: 1.5%; Giardia FBPA inh: -1.2%; RE007 growth inh: -3.0%; Shiga inhibitor: 151.3*; CHX counter-2: inconclusive

Results for Cc1cc2nc(CCN3CCOCC3)n(S(=O)(=O)c3ccc(C(C)(C)C)cc3)c2cc1C ?
LmPK inhibitor: 0.1%; CHX counter-1: 11.6; TbPYK inhibitor: 1.8%; Giardia FBPA inh: 0.5%; RE007 growth inh: 5.5%; Shiga inhibitor: 38.4*; CHX counter-2: inconclusive

Results for CN(C)/C=C/C(=O)c1ccc(Cl)cc1 ?
LmPK inhibitor: -3.5%; CHX counter-1: 8.9; TbPYK inhibitor: 0.0%; Giardia FBPA inh: 0.7%; RE007 growth inh: -1.0%; Shiga inhibitor: -5.2

What do the screens show for `CSc1ccc(/C=C(\C#N)C(=O)NC2CCCCC2C)cc1` (stereo not given)?
LmPK inhibitor: -0.4%; CHX counter-1: 7.6; TbPYK inhibitor: 5.3%; Giardia FBPA inh: -0.5%; RE007 growth inh: inconclusive; Shiga inhibitor: 26.6*; CHX counter-2: 2.9%

Screening data: PubChem BioAssay, National Center for Advancing Translational Sciences (NCATS)
